From PubChem BioAssay
Rows were chosen to be rich in hits. Some 4.8% of all compounds tested hit in one or more screens of this group.
DAX1 inh-1: NR0B1 (DAX1) inhibition; AID 504766; inhibition, % at 6.75 µM; actives 0.99% (n = 340,000); HEK293 Gal4-DAX1 luciferase reporter, luminescence; P51843;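 active means inhibition above the mean over all tested compounds plus 3 SD, cut at about 4.2% in these data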;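 further: 0% = DAX1-transfected cells with DMSO and 100% = empty-vector control cells with DMSO; inhibition shows as a rise in luminescence from relieved DAX1 repression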
Target sequence (P51843 207-470 limits assumed): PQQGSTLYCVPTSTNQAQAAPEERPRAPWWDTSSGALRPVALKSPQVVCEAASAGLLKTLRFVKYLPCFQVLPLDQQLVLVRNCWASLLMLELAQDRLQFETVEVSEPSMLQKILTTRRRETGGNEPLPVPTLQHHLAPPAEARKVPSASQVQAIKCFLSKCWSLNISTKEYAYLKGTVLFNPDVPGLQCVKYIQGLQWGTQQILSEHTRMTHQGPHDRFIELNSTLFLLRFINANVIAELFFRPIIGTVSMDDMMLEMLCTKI
SMARCA2 act: activators of SMARCA2 function. MG213 cells, MMTV-luciferase reporter, dexamethasone, overnight. activation, % at 9.1 µM. actives 1% (n = 370,000); in the data active means activation above about 7.8%;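 further: 0% = vehicle wells and 100% = reference activator wells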
DAX1 inh-2: blocks DAX1 repression of SF-1 activated StAR promoter; HEK293T StAR-luciferase reporter, SF-1/DAX-1 repression relief; inhibition, % at 6.8 µM; actives 1.1% (n = 370,000); AID 652010;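 active means inhibition above the mean over all tested compounds plus 3 SD, cut at about 3.6% in these data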;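 further: 0% = DAX-1 cells with DMSO and 100% = cells lacking DAX-1 with DMSO; higher inhibition means more luminescence from relief of DAX-1 repression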
ssDAF12 agonist: activators of S. stercoralis DAF-12 nuclear receptor | HEK293 ssDAF-12/GRIP1 lit1-tk-luc reporter, luminescence; % of 3 µM dafachronic acid response | activation, % at 6.8 µM | actives 1% (n = 370,000) | AID 652126;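 active means activation above the mean over all tested compounds plus 3 SD, cut at about 0.9% in these data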;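 further: 0% = DMSO-only wells and 100% = 3 µM delta7-dafachronic acid wells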
hgDAF-12 ag: activates the H. glycines DAF-12 receptor ligand-binding domain; HEK293 GAL4-hgDAF12 UAS-luciferase reporter, agonist luminescence; normalized to butyrate control; activation, % at 6.8 µM; actives 1.8% (n = 370,000);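 active means activation above a cutoff set at the mean of all screened compounds plus 3 SD, cut at about 10% in these data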;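 further: 0% = DMSO wells and 100% = sodium butyrate wells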
hcDAF12 agonist: activators of H. contortus DAF-12 nuclear receptor; activation, % at 6.8 µM; actives 1.4% (n = 370,000); AID 652067; HEK293 hcDAF-12 lit1-tk-luc reporter, luminescence; 0% DMSO, 100% Δ7-dafachronic acid;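 active means activation above the mean of all tested compounds plus 3 SD, cut at about 5.5% in these data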;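 further: 100% = response to 3 µM Δ7-dafachronic acid high control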
* = called active by the depositor; . = no result given.

SMILES	DAX1 inh-1	SMARCA2 act	DAX1 inh-2	ssDAF12 agonist	hgDAF-12 ag	hcDAF12 agonist
CCOCCCNC(=O)CCC(=O)NNc1nc2ccccc2c2nc(C)nn12	-0.3	-3.0	0.0	-1.2	-2.3	0.1
C#Cc1cccc(NC(=O)c2ccc(Cl)cc2Cl)c1	2.2	1.0	1.7	-0.1	12.3*	3.5
O=C(O)c1cc2c(ccc3ccccc32)o1	-0.9	-1.2	0.5	-1.3	3.5	0.6
Cc1ccc(NC(=O)c2ccc3nc[nH]c3c2)cc1C	2.0	5.3	2.9	0.0	8.9	5.9*
c1ccc(Nc2nc(-c3ccncc3)cs2)cc1	-0.3	5.7	0.7	-0.6	11.0*	2.6
Cc1c(C(=O)Nc2cccc([N+](=O)[O-])c2)csc1-c1ccccc1	1.0	2.8	2.8	0.0	3.7	3.4
COc1ccc(COc2ccc3c(C)cc(=O)oc3c2)cc1	3.6	2.5	1.0	-0.8	11.5*	0.4
Cc1cccc(NC(=O)c2nc[nH]c2C(=O)N(C)CCO)c1	.	2.3	-0.3	-1.4	0.9	-1.0
O=C(CN1CCN(Cc2ccccc2)CC1)N1N=CCC1c1ccccc1 (stereo unspecified)	4.8*	0.2	0.7	0.1	1.7	-1.3
COc1ccc(NC(=O)N2CCc3ccccc3C2)cc1OC	0.6	-0.8	-0.5	-1.1	2.0	-1.0
O=C(Cc1ccccc1)N/N=C/c1ccc(OCC(=O)Nc2ccccc2)cc1	0.6	1.6	-0.7	-0.9	-0.3	-0.6
O=C(CCc1ccccc1)Nc1ccc(NC(=O)c2ccco2)cc1	1.4	-1.5	0.7	-1.4	4.0	0.1
O=S1(=O)CC2c3ccc(F)cc3CN2CN1Cc1ccccc1 (stereo unspecified)	.	-1.7	0.0	-0.8	1.8	2.4
CC(C)[C@H]1Cn2nnc(-c3ccccc3)c2Cn2c3ccccc3c(=O)n21	.	0.3	-0.4	-0.4	0.7	-0.9
COc1ccc(N2CCN(CCCNC(=O)CCc3cccc(F)c3)CC2)cc1	.	-2.0	0.2	-2.0	-5.1	-0.9
O=C(OCC#CCSc1nnc(-c2cccc3ncccc23)o1)c1ccc(F)cc1	.	.	.	-1.9	0.8	-2.1
Cc1nc2ccccc2c2oc(C(=O)NCCN3CCN(C)CC3)cc12	2.5	-0.4	0.2	-1.5	12.4*	-0.4
O=C(COC(=O)C1CCC1)Nc1cc(S(=O)(=O)N2CCOCC2)ccc1Cl	2.1	-0.8	-0.7	-1.1	1.2	-1.9
O=C(CN1C(=O)NC2(CCCCC2)C1=O)NCc1ccc2c(c1)OCO2	7.2*	0.2	-1.4	-1.5	0.8	-1.2
O=C(NC(Cc1c[nH]c2ccccc12)C(=O)OCC(=O)c1cccc2ccccc12)c1cccs1 (stereo unspecified)	0.5	-2.2	-0.1	-1.1	3.1	6.1*
Cc1ccc(-c2nc3sc(C#N)c(N)n3c(=O)c2C#N)cc1	4.8*	3.6	-0.2	-0.3	8.7	2.5
Cc1ccc2nc(-c3ccccc3)c(CN3CCOCC3)n2c1	1.6	3.0	0.5	-1.4	11.2*	-0.7
CCCC(=O)Nc1nc2ccc(NC(=O)c3ccc(Br)o3)cc2s1	-1.9	2.6	-1.4	-1.3	-1.9	-1.6
CCOC(=O)N/N=C\C=C\c1ccc2c(c1)OCO2	5.2*	-0.3	1.2	-1.3	5.5	0.9
Cc1cc2c(cc1C)CN(c1ccccc1)C2	3.4	5.7	2.2	0.1	12.5*	5.2
SMILES	DAX1 inh-1	SMARCA2 act	DAX1 inh-2	ssDAF12 agonist	hgDAF-12 ag	hcDAF12 agonist
CCCC1CCC2(CCCN2CCOC(=O)Nc2ccc(OC)cc2)CC1 (stereo unspecified)	.	.	.	-2.0	0.8	-1.4
C/C(=N\Nc1ccc(C(=O)O)cc1)c1ccc2c(c1)Nc1ccccc1S2	6.1*	0.8	-0.1	-2.0	-0.1	-0.4
C[C@@H]1CCCCO[C@H](CN(C)C(=O)Nc2ccc(C(F)(F)F)cc2)[C@@H](C)CN([C@H](C)CO)C(=O)c2cc(NC(=O)Nc3ccc4c(c3)OCO4)ccc2O1	.	3.9	1.0	-1.0	1.5	-1.7
COc1ccccc1N1CCN(/N=C/C=C\c2ccco2)CC1	1.1	5.4	4.1*	0.2	10.0	4.7
Fc1cccc(Cc2c(-c3ccccc3)nc3c4ccccc4ccn23)c1	.	1.6	1.1	1.4*	4.8	3.8
CCOC(=O)[C@]12CCCC=C1N(CCCOC)C(=O)[C@@H]2CC(=O)NCCc1ccccc1OC	.	-3.1	-0.7	-0.5	-1.5	-1.8
CCCCN(CC)S(=O)(=O)c1ccc(C(=O)Nc2nnc(CSC)o2)cc1	0.5	-5.0	-1.2	-0.3	1.4	0.1
Cc1ccc(-c2ccc(NC(=O)C3C4C=CC(C4)C3C(=O)O)cc2)o1 (stereo unspecified)	0.0	2.1	1.4	-0.7	12.9*	1.3
CN1C(=O)C[C@@](C#N)(C(=O)NCCc2ccccc2)[C@H]1c1ccccc1	.	0.2	0.9	-1.2	4.6	2.2
Cc1[nH]c2ccccc2c1-c1csc(NC(=O)CSCCO)n1	5.5*	-2.0	1.4	-1.0	0.0	-0.9
CCOC(=O)c1nc2sc3c(c2c(=O)[nH]1)CCC(C)C3 (stereo unspecified)	1.3	-0.1	0.8	-1.5	1.8	-1.4
Nc1ccc(N=Nc2ccccc2O)c(N)c1	.	1.1	0.8	1.6*	3.4	3.2
Cn1ccnc1C(=O)O[C@@H]1CCC[C@@]2(C(=O)N(Cc3ccccc3)c3ccccc32)[C@H]1NC(=O)CCc1ccccc1	.	2.3	-1.1	-1.1	-1.0	-2.7
Cc1ccccc1Nc1nc(N)nc(COC(=O)c2ccco2)n1	2.8	2.0	2.4	0.5	11.8*	3.5
COc1ccc(OC(=O)c2cnn(-c3ccccc3)c2C)cc1	1.9	6.6	2.5	0.5	12.8*	2.6
FC(F)(F)c1ccc(NCCc2ccccc2)nc1	5.1*	-2.0	0.4	-0.6	-0.4	-1.2
CN(C)S(=O)(=O)c1ccc(NC(=O)/C=C/c2ccccc2Cl)cc1	-0.6	-0.6	-0.8	-1.4	6.9	-2.0
Cc1ccc(-c2nc3ccccc3o2)cc1NC(=S)NC(=O)c1cccs1	2.2	7.5	0.4	0.1	11.1*	0.8
O=C(NC(=S)Nc1cccnc1)c1cc2ccccc2o1	1.5	7.6	1.9	0.0	11.4*	1.9
O=C(Nc1ccc(C(=O)O)cc1)/C(=C\c1ccc([N+](=O)[O-])cc1)NC(=O)c1ccco1	4.3*	-3.6	-0.3	-1.2	-2.2	0.3
Nc1ccc2nc(SCC(=O)c3ccccc3)sc2c1	-0.5	2.8	-0.6	1.3*	4.4	1.7
CCOC(=O)c1cccc(NC(=O)/C=C/c2ccc3c(c2)OCO3)c1	-4.5	-0.8	0.0	-2.0	1.6	-2.7
